# According to PubChem BioAssay (NCATS):
# Results filed as inconclusive are left out. Active and inactive are the calls of the source. The call rests on the fitted dose curve; in most records, active means well fitted cell-killing curve with a large enough effect; inconclusive means small, poorly fitted or top-dose-only effect; inactive means no such curve, though single readings can be large or run the other way.
# Experiment: qHTS of pediatric cancer cell lines to identify multiple opportunities for drug repurposing: Primary screen for A673 cells (AID 1347092); further: nearly all actives have a fitted effect of over 45% in size
# Conditions: A673 Ewing sarcoma viability, CellTiter-Glo ATP luminescence, 48 h; series mostly up to 46 µM; activity change, negative = cytotoxic: at the top concentration
# How it was run: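 48 h compound exposure, A673, 500-1,000 cells/well, 37 degrees C/5% CO2. MIPE: 11-point, 0.78 nM-46 µM; NPC: 8-point, 0.59 nM-46 µM (final). Readout CellTiter-Glo luminescence after 15 min RT.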
# On the % scale 0 is the no-effect control and ±100 the full control effect.
row,Structure (SMILES),"activity change, negative = cytotoxic"
1,Cc1onc(-c2c(Cl)cccc2Cl)c1C(=O)Cl,-3.15% (inactive)
2,CCOC(=O)Oc1ccc(CCNC(=O)[C@H](CCSC)NC(C)=O)cc1OC(=O)OCC,2.5% (inactive)
3,O=[N+]([O-])c1nccn1CO[C@@H](CO)[C@H](O)CO,5.21% (inactive)
4,NS(=O)(=O)c1ccc(N2CCCCS2(=O)=O)cc1,5.82% (inactive)
5,O=C(O)CCC(=O)OC[C@@H](NC(=O)C(Cl)Cl)[C@H](O)c1ccc([N+](=O)[O-])cc1,6.58% (inactive)
6,CC(=O)c1ccc(O)c(C(N)=O)c1,-0.139% (inactive)
7,O=C1c2ccccc2CCc2ccccc21,0.416% (inactive)
8,CCOC(=O)c1ccc(NC(=O)CN2CCCCC2)cc1,12.6% (inactive)
9,Cc1c(F)cc2c(=O)c(C(=O)O)cn3c2c1CCC3C (stereo not given),-4.94% (inactive)
10,CC(C)(C)NCC(O)COc1ccccc1OCC1CCCO1 (stereo not given),12.4% (inactive)
11,Cc1ccc(O)cc1,3.34% (inactive)
12,CCCCC(CC)CNC(=O)CC(C)OC(=O)CCC(=O)O (stereo not given),0.182% (inactive)
13,CCN(CC)CC(=O)OCC(=O)[C@@]1(O)CC[C@H]2[C@@H]3CCC4=CC(=O)CC[C@]4(C)[C@H]3[C@@H](O)C[C@@]21C,9.55% (inactive)
14,OCCCc1ccccc1,0.108% (inactive)
15,O=C(CCCCC(=O)Nc1c(I)cc(I)c(C(=O)O)c1I)Nc1c(I)cc(I)c(C(=O)O)c1I,19% (inactive)
16,Cc1cccc(OCC(O)CNC(C)(C)C)c1C (stereo not given),-6.21% (inactive)
17,Cc1ccc(C(=O)C(=O)O)cc1C,8.75% (inactive)
18,CC(=O)Nc1c(I)c(NC(C)=O)c(I)c(C(=O)O)c1I,-8.31% (inactive)
19,CC(C)(Oc1ccc(Cl)cc1)C(=O)OCCCOC(=O)C(C)(C)Oc1ccc(Cl)cc1,0.208% (inactive)
20,O=C(CO)[C@@H](O)[C@H](O)[C@@H](O)CO,-3.37% (inactive)
